In ChEMBL document CHEMBL1201862, “PubChem BioAssay data set” (2004):
In all, about 57,000 sequences went through this assay and about 3,700 (6.5%) were called active. Cut-off read from the data, not from the text of the source: active = GI50 up to about 1.1 µM and inactive = higher. Only a sample is shown. Potency and affinity values are given separately.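 All cell lines were grown in 96-well plates and treated with compound for 48 hours. Abbreviation: GI50, concentration required for 50% inhibition of growth.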

System: IGROV-1
Test: NCI tumour cell line growth inhibition, 48 h

Substance | GI50 [µM]
[Bis(aminomethyl)pentamethylenesilane]dichloropaltinum(II), CHEMBL2146202 | 41.9
[Bis(aminomethyl)pentamethylenesilane]tetrachloropaltinum(IV), CHEMBL2146204 | 10.5
CISPLATIN, CHEMBL11359 | 2.02
mu-(1,7-nanodiamine-N,N')bis-(cis-aminedichloroplatimum (II)), CHEMBL2146215 | 29
[Bis(aminomethyl)tetramethylenesilane]dichloropaltinum(II), CHEMBL2146205 | 36.8
[Bis(aminomethyl)dimethylsilane]dichloroplatinum (II), CHEMBL2146201 | > 100
[Bis(aminomethyl)diethylsilane]tetrachloroplatinum(IV), CHEMBL2146203 | 15.5
[Bis(aminomethyl)ethylmethylsilane]tetrachloroplatinum(IV), CHEMBL2146192 | 16
cis-Bis[[(trimethylsilyl)methyl]amino]tetrachloroplatinum(IV), CHEMBL2146191 | 15.4
[Bis(aminomethyl)dimethylsilane]tetrachloroplatinum(IV), CHEMBL2146190 | 15.4
[Bis(aminomethyl)tetramethylenesilane]tetrachloropaltinum(IV), CHEMBL2146189 | 6.1
